This is a sample that favours compounds with a hit; in the whole collection about 3.3% have one here.
FGF22 binding – binders of human FGF22 protein, primary screen, FGF22 synaptogenesis inhibitor project, biophysical, thermal shift, single point | Fibroblast growth factor 22 (Homo sapiens), Q9HCT0 | recombinant FGF22 thermal shift, SYPRO orange fluorescence; percent of sucrose octasulfate shift, DMSO zero | activity (Tm shift, normalised), % at 9.99 µM | hit rate 1.5% among 340,000 | AID 651658, 2012;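 active = mean Tm shift, scaled 0 neutral to 100 positive control, at about 1.3% or above, every replicate too, limit read from the data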
Target sequence (Q9HCT0 whole entry, looked up): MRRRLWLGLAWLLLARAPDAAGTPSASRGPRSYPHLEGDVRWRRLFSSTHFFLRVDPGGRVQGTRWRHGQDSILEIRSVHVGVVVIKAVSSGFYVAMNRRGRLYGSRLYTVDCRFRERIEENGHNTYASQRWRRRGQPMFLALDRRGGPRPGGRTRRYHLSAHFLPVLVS
INS-1E GSIS act – GLuc luminescence reporter in INS-1E cells, primary screen for activators of glucose-dependent secretion of insulin; INS-1E GLuc reporter insulin secretion, 2-3 h; hit rate 0.61% among 370,000; activation, % at 16.6 µM; AID 743287, 2014;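 active = lowest replicate activation of at least 40%, so every replicate reaches that level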;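 also: 0% = median of neutral control wells and 100% = median of IBMX positive control wells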
CASP6 VEID inh – human caspase-6 inhibitors, primary screen, biochemical, VEID-R110 fluorescence, single point, set 2; hit rate 0.53% among 350,000; AID 686996, 2013; inhibition, % at 12.5 µM; purified caspase-6, Z-VEID-R110 cleavage fluorescence;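 active = mean inhibition across replicates at least about 35%, with every replicate also reaching that limit, limit read from the data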;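 also: 0% = median of neutral control wells and 100% = no fluorescence left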
Target sequence (P55212 24-179 limits assumed): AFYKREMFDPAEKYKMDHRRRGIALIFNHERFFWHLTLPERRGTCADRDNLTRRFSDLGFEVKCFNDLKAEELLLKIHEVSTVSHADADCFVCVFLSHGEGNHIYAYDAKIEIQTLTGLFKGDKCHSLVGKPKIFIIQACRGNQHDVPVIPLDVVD
Target sequence (P55212 194-293 limits assumed): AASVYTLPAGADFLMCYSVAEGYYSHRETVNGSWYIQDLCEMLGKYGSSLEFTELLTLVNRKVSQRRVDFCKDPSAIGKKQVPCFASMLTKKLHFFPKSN
SIRT5 inh – SIRT5 desuccinylase inhibitors, primary screen, biochemical, fluorescence imaging, single point, set 5; hit rate 1.1% among 330,000; Purified SirT5, succinyl-peptide AMC, trypsin-coupled fluorescence; NAD-dependent protein deacylase sirtuin-5, mitochondrial (Homo sapiens), Q9NXA8; inhibition, % at 15 µM; in the data active = inhibition above about 15%
ERAP1 inh – human ERAP1 aminopeptidase inhibitors, primary screen, biochemical, single point, plate reader; Endoplasmic reticulum aminopeptidase 1 (Homo sapiens), Q9NZ08; recombinant ERAP1, Leu-AMC fluorescence, 60 min; inhibition, % at 10.7 µM; hit rate 0.15% among 340,000;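 active = mean replicate inhibition of at least 30%, or all replicates individually reaching that 30% level; inactive = mean below 30% and not every replicate reaching it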;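 also: 0% = neutral control wells and 100% = L-leucinethiol positive control wells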
Numbers without * were called inactive; . = no result shown.

SMILES	FGF22 binding	INS-1E GSIS act	CASP6 VEID inh	SIRT5 inh	ERAP1 inh
C[C@H](CO)N1C[C@H](C)[C@@H](CN(C)S(=O)(=O)c2ccccc2)Oc2ncc(-c3cccc(C(=O)N(C)C)c3)cc2C1=O	0.1	-6.1	3.5	-2.0	1.8
Cn1c(CC(=O)NCCO)c(Sc2ccccc2)c2ccccc21	.	8.0	.	.	.
O=C(CCCN1C(=O)/C(=C/c2cccs2)SC1=S)Nc1cccnc1	43.6*	0.8	1.2	-2.1	-1.1
NC(=O)CC(NC(=O)Cc1ccc(Br)cc1)c1ccc(NCc2ccc(F)cc2)c([N+](=O)[O-])c1 (configuration not stated)	43.6*	.	-0.3	4.8	4.4
O=[N+]([O-])c1cccc(S(=O)(=O)NCCOc2cccc3cccnc23)c1	0.1	18.6	0.6	-0.6	-3.9
O=C(O)/C(=C\c1ccc(Cl)cc1)c1ccc(S(=O)(=O)N2CCCC2)s1	0.4	.	9.1	1.7	1.3
CCOc1ccc(C(=O)CSCCC(=O)O)cc1	-0.1	5.2	-0.7	112.3*	4.4
COc1ccc(CN(C)Cc2c(O)ccc3cc(Br)ccc23)cc1OC	1.7*	21.4	-4.2	1.3	4.1
C[C@H]1CN([C@@H](C)CO)C(=O)c2cccc(NS(=O)(=O)c3cn(C)cn3)c2O[C@H]1CN(C)Cc1ccc(Oc2ccccc2)cc1	0.2	-4.8	-1.5	29.3*	-0.5
C[C@@H]1CCCCO[C@@H](CN(C)S(=O)(=O)c2ccc(F)cc2)[C@H](C)CN([C@H](C)CO)C(=O)c2cc(NS(=O)(=O)c3ccccc3)ccc2O1	0.3	-18.2	0.3	15.9*	2.5
Cn1c(SCC(=O)c2cc(Cl)c(Cl)s2)nnc1-c1ccco1	0.1	-4.3	51.5*	3.8	-0.1
C[C@@H]1CN([C@@H](C)CO)C(=O)c2cc(NS(=O)(=O)c3cn(C)cn3)ccc2O[C@@H](C)CCCCO[C@H]1CN(C)S(=O)(=O)c1ccc(Cl)cc1	0.0	-7.2	0.7	3.8	-1.0
CCCCCCn1cc(CN2CC(N3CCCC3)CS2(=O)=O)nn1 (configuration not stated)	0.0	1.2	-0.5	-2.6	-1.0
Cc1nc(C)c(CC(=O)N2CCc3c([nH]c4ccccc34)C2c2ccccn2)s1 (configuration not stated)	0.1	1.0	9.6	17.5*	-3.7
CCn1c2ccccc2c2cc(/C=N/NC(=O)c3ccc(O)cc3)ccc21	0.6	-5.2	0.9	.	-3.7
CCNC(=O)C[C@H]1CC[C@@H]2[C@@H](COc3ccc(NC(=O)Nc4cccc(OC)c4)cc3C(=O)N2C)O1	-0.1	-2.9	.	.	.
CCOC(=O)Cc1csc(NC(=O)COc2ccc(C)cc2)n1	43.2*	-7.1	0.8	0.2	6.4
CCOC(=O)Cc1cc(=O)n2[nH]c(-c3ccc(C)cc3)cc2n1	.	64.8*	.	.	.
Cn1ccc(/C=N/N=C2/NC(=O)CS2)n1	-0.1	-17.9	0.1	2.1	3.2
CCS(=O)(=O)Nc1ccc2c(c1)C(=O)N(C)[C@H]1CC[C@H](CC(=O)NCCOC)O[C@@H]1CO2	-0.2	5.7	-1.4	0.9	0.5
CCC(=O)Nc1ccc2c(c1)OC[C@@H](C)N(Cc1cccc(F)c1)C[C@@H](C)[C@H](OC)CN(C)C2=O	-0.1	-19.4	0.4	3.4	1.3
CC(C)CC#Cc1ccc2c(c1)O[C@@H](CN(C)C(=O)C1CCC1)[C@H](C)CN([C@@H](C)CO)S2(=O)=O	-0.5	-14.3	4.9	6.4	-0.8
CC1CCCCC12NC(=O)N(Cc1cc(=O)n3ccsc3n1)C2=O (configuration not stated)	-0.2	20.5	41.9*	7.3	.
CC(O)/C=C/c1cccc[n+]1C (configuration not stated)	0.0	1.5	-124.2	0.8	107.5*
Cc1ccc(CNC(=O)Cc2csc(Nc3nc(=S)[nH]c4ccccc34)n2)cc1	0.2	3.5	41.0*	-0.2	1.3
C[C@@H]1CN([C@@H](C)CO)C(=O)c2cc(C3=CCCCC3)cnc2O[C@@H]1CN(C)Cc1cccnc1	-0.1	22.1	1.6	-1.4	-0.6
O=C(N/N=C/c1ccsc1)C1CC1	43.1*	16.0	0.7	-2.9	0.1
COc1ccc(NC(=O)N(C)C[C@@H]2Oc3ccc(NC(=O)Nc4ccc5c(c4)OCO5)cc3CC(=O)N([C@H](C)CO)C[C@H]2C)cc1	-0.2	-10.7	.	.	.

Screening results deposited in PubChem BioAssay by Broad Institute.
